Here are results for 30 compounds from PubChem BioAssay (EPA / NIEHS).

“And” between values parts separate entries of the source, which are not always exact repeats. Equal values may be shown once. Results filed as inconclusive are left out. The source made the active and inactive calls. How the source made its calls: active means hit-call score of the fitted dose curve at least 0.9, where 1 is the maximum; inconclusive means response in the unintended direction; inactive means score below 0.9.

Sequence of Retinoic acid receptor RXR-alpha (Homo sapiens) (P19793 whole entry, looked up, the tested form may be a part): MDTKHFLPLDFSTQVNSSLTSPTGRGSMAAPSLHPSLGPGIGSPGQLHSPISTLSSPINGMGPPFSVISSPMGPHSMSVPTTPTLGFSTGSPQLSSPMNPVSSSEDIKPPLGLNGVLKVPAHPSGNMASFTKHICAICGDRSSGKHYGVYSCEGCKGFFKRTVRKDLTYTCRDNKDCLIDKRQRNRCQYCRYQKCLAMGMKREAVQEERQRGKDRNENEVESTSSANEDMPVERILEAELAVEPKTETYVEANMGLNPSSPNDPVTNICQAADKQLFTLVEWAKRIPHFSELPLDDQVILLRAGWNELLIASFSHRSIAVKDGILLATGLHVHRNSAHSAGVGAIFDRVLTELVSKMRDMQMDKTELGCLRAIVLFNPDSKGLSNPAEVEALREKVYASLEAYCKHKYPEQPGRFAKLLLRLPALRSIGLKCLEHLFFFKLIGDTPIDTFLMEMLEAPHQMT

In this test the target is Retinoic acid receptor RXR-alpha (Homo sapiens) (UniProt P19793). As to the kind of experiment: TOX21_TR_RXR_BLA_Antagonist_Followup_ratio: Tox21 Thyroid Hormone Receptor beta Retinoid X Receptor alpha (RXRa) Antagonism Beta-lactamase (BLA) Follow-Up Assay, Ratio (AID 2283972). An excerpt:
GeneBLAzer RXRa-UAS-bla HEK293T assay (RXRa-bla) (ThermoFisherScientific Catalog No. K1697) was run in qHTS 1536 well format as a secondary assay for specificity of response in the TOX21_TR_GH3_LUC_Agonist assay.TOX21_TR_RXR_BLA_Antagonist_Followup_ratio is an assay readout measuring reporter gene via receptor activity and designed using inducible reporter (beta lactamase induction) detected with GAL4 b-lactamase reporter gene. The signal is derived from the ratio of cleaved (ch2) to uncleaved (ch1) reporter gene substrate used as the measure of target activity.Data from the assay component TOX21_TR_RXR_BLA_Antagonist_Followup_ratio was analyzed into 1 assay endpoint. This assay endpoint, TOX21_TR_RXR_BLA_Antagonist_Followup_ratio, was analyzed in the positive analysis fitting direction relative to DMSO as the negative control and baseline of activity. Using a type of inducible reporter, loss-of-signal activity can be used to understand changes in the reporter gene as they relate to the gene RXRA. Furthermore, this assay endpoint can be referred to as a primary readout, because this assay has produced multiple assay endpoints and this ratio serves a reporter gene function to understand target activity. To generalize the intended target to other relatable targets, this assay endpoint is annotated to the nuclear receptor intended target family, where subfamily is non-steroidal.
Cell Media Required: Growth (90% DMEM/F-12, 10% Fetal Bovine Calf Serum, 100U/ml Penicillin, 100 ug/ml Streptomycin), Assay (10ng/mL sodium selenite, 10 ug/mL humanapo-transferrin, […] uM ethanolamine, 10 ug/mL insulin, 500 ug/mL bovine serum albumin (BSA))Assay Protocol: RXRa-bla cells were seeded at 2,500/well in 6 uL of the assay medium containing phenol red-free DMEM with 2% charcoal-stripped FBS in 1,536-well black-wall/clear-bottom plates (Greiner Bio-One North America) usinga Multidrop Combi dispenser. After5-h incubation at 37C/5% CO2 for cell attachment, 23 nL of follow-up compounds dissolved in DMSO, 11 concentrations in triplicate, and the positive control (9-cis retinoic acid) were transferred to the assay plates using a Pintool station. The assay plates were incubated at 37C/5% CO2 for 16h. One microliter of LiveBLAzer FRET-B/GCCF4-AM substrate (Life Technologies) was added to each well using an FRD. After 2-h incubation at room temperature, the fluorescence intensity was measured using an Envision plate reader (Perkin Elmer). Data were expressed as the ratio of 460:530 nm.
Regarding `COc1ccc(/C=C/C(=O)Nc2ccccc2C(=O)O)cc1OC`, the result was inactive. In the case of `Brc1cc(Oc2cc(Br)c(Br)c(Br)c2Br)c(Br)c(Br)c1Br`, the outcome was inactive. Turning to `Nc1c2ccccc2nc2ccccc12`, the result was inactive. For `CC(C)n1c(/C=C/[C@@H](O)C[C@@H](O)CC(=O)O)c(-c2ccc(F)cc2)c2ccccc21`, the result was inactive. In the case of `C#CCC(Cc1cnc2nc(N)nc(N)c2n1)c1ccc(C(=O)N[C@@H](CCC(=O)O)C(=O)O)cc1` (stereo not given in full), the AC50 is 0.448 µM (active).

For the compound `CC(C)=CCC1=C(O)c2ccccc2C(=O)C1=O`, the outcome was inactive. In the case of `O=c1[nH]c(=O)n([C@H]2C[C@H](O)[C@@H](CO)O2)cc1F`, the outcome was inactive.

Consider `CC1(C)N=C(N)N=C(N)N1c1ccc(Cl)cc1`, for which the outcome was inactive. `C[n+]1c2cc(N)ccc2cc2ccc(N)cc21` (tested in a mixture with another compound): the half-maximal activity concentration (AC50) was 19.2 µM (active). Regarding `CCCOc1ccc2nc(NC(=O)OC)sc2c1`, the outcome was inactive.

`CC1(C)S[C@@H]2[C@H](NC(=O)C(N)c3ccccc3)C(=O)N2[C@H]1C(=O)OC1OC(=O)c2ccccc21` (stereo not given in full): the result was inactive. In the case of `O=C(CCCCCCC(=O)Nc1ccccc1)NO`, the outcome was inactive.

With `CO[C@H]1C[C@@H]2CC[C@@H](C)[C@@](O)(O2)C(=O)C(=O)N2CCCC[C@H]2C(=O)O[C@H]([C@H](C)C[C@@H]2CC[C@@H](O)[C@H](OC)C2)CC(=O)[C@H](C)/C=C(\C)[C@@H](O)[C@@H](OC)C(=O)[C@H](C)C[C@H](C)\C=C/C=C/C=C/1C`, the outcome was inactive. As to `COc1cc([C@@H]2c3cc4c(cc3[C@H](O)[C@H]3COC(=O)[C@H]23)OCO4)cc(OC)c1OC`, the result was inactive. `NC(N)=NCc1cccc(I)c1`: the outcome was inactive. Regarding `COc1ccc2nc(NC(=O)Nc3ccccc3)sc2c1`, the result was inactive. Turning to `Oc1c(I)cc(I)c2cccnc12`, the outcome was inactive. Consider `Cc1nc2ccccc2n1Cc1ccc(Cl)cc1`, for which the result was inactive. As for `CC[C@@]1(O)C[C@@H]2CN(CCc3c([nH]c4ccccc34)[C@@](C(=O)OC)(c3cc4c(cc3OC)N(C)[C@H]3[C@@](O)(C(=O)OC)[C@H](OC(C)=O)[C@]5(CC)C=CCN6CC[C@]43[C@@H]65)C2)C1`, the outcome was inactive. Same read-out and setting: the same measure for `CC[C@@]1(O)C(=O)OCc2c1cc1n(c2=O)Cc2cc3c(CN(C)C)c(O)ccc3nc2-1`: “inactive”; for `CCc1cc(Cl)c(OC)c(C(=O)NC[C@@H]2CCCN2CC)c1O`: “inactive”.

`CO[C@H](C(=O)[C@@H](O)[C@@H](C)O)C1Cc2cc3cc(O[C@H]4C[C@@H](O[C@H]5C[C@@H](O)[C@H](O)[C@@H](C)O5)[C@@H](O)[C@@H](C)O4)c(C)c(O)c3c(O)c2C(=O)[C@H]1O[C@H]1C[C@@H](O[C@H]2C[C@@H](O[C@H]3C[C@](C)(O)[C@H](O)[C@@H](C)O3)[C@H](O)[C@@H](C)O2)[C@H](O)[C@@H](C)O1` (stereo not given in full): the AC50 was 1.36 µM (active). `CCC[C@@]1(CCc2ccccc2)CC(O)=C([C@H](CC)c2cccc(NS(=O)(=O)c3ccc(C(F)(F)F)cn3)c2)C(=O)O1`: the result was inactive. Turning to `O=[Se](O)O`, the AC50 is 2.26 µM (active). Consider `COC(=O)Nc1nc2ccc(Sc3ccccc3)cc2[nH]1`, for which the result was inactive. As to `Nc1ccc2cc3ccc(N)cc3nc2c1`, the AC50 is 17.5 µM (active) and 7.59 µM (active). Take `O=C1C(=O)c2ncccc2-c2cccnc21`: the result was inactive.

`Cc1oc(C)c(C(=O)Nc2ccccc2)c1C`: the outcome was inactive. Turning to `O=C(O)c1cccc(-c2noc(-c3ccccc3F)n2)c1`, the result was inactive. As to `Cc1cc(Nc2ccccc2C(=O)O)ccc1Cl`, the result was inactive.
